High-throughput results from PubChem BioAssay.
In the library only some 2.6% were active in any assay of this set; here they are far more common.
HepG2 tox – kills HepG2 cells in TGF-b inhibitor counter-screen; HepG2 CAGA-GFP viability, ATP luminescence, 18 h; hit rate 0.76% among 410,000; Potency, µM (titrated, usually from 46.1 µM), for the others: at the top dose activity change, negative = cytotoxicity, most hits filed as cytotoxic; note: potency is the fitted concentration of half-maximal effect
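CellTiter-Glo luminescence gave cytotoxicity after 18 hours at 37 degrees C. The cells were HepG2 CAGA-GFP in 1% FBS DMEM, stimulated with 500 pg/mL TGF-beta after compound addition. %Activity was normalised to no-cell wells (complete cell-killing) and DMSO (no toxicity), and curves were fitted and classified.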
Giardia kill – Giardia lamblia killing; Giardia lamblia trophozoite viability; activity change, % at 7.66 µM, hits read low; hit rate 0.15% among 340,000; AID 540267; in the data active = activity change below about -80%; inconclusive = between about -30% and that limit;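 note: parasites exposed to compound for two days anaerobically before the ATP read; % is set by controls: 0 for no effect and ±100 for the full control effect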
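Media and compound were dispensed first, then trophozoites at 100 cells/well; plates sat 48 hrs at 37 deg C without oxygen before ATP luminescence reagent was added and read after 15-30 min at room temperature.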
uPA generation – inhibitors of cell surface uPA generation. cell surface uPA generation assay, qHTS. hit rate 0.31% among 330,000. AID 540303. Potency, µM (top dose mostly 38.3 µM), inactives show at the highest dose activity change, negative = inhibition, most hits filed as inhibitors; active = well fitted inhibition curve with a large enough effect; inconclusive = small, poorly fitted or top-dose-only effect; inactive = no such curve, though single readings can be large or run the other way; tested in mouse RAW 264.7 cells; note: potency is the fitted concentration of half-maximal effect; % is set by controls: 0 for no effect and ±100 for the full control effect; nearly all actives have a fitted effect of over 55% in size
ATXN2 expr inh – reduces ATXN2 reporter expression in HEK-293 cells; HEK-293 ATXN2-luciferase reporter, luminescence, 24 h; Potency, µM (series often up to 57 µM), for inactives: at the highest dose activity change, negative = inhibition, most hits filed as inhibitors; hit rate 0.72% among 360,000; note: potency is the fitted concentration of half-maximal effect; % is set by controls: 0 for no effect and ±100 for the full control effect; nearly all actives have a fitted effect of over 55% in size
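ATXN2-luciferase reporter cells (luciferase flanked by upstream and downstream ATXN2 gene portions) were treated 24 h at 37 °C with compounds at up to 57 uM. SteadyGlo luminescence gave expression; GF-AFC fluorescence gave viability.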
ATXN viability – reduces viability in counter-screen for ATXN expression inhibitors. hit rate 0.49% among 400,000. S2 cells (HEK-293 line with an ATXN2-luciferase reporter) viability, CellTiter-Fluor protease fluorescence, 24 h. Potency, µM (highest dose often 56.7 µM), most hits filed as cytotoxic; note: potency is the fitted concentration of half-maximal effect; nearly all actives have a fitted effect of over 40% in size
TGFb inhibitor – TGF-b pathway inhibition; HepG2 CAGA-GFP TGF-b/SMAD3 reporter, GFP fluorescence, 18 h; TGF-beta stimulated, 500 pg/mL final; Potency, µM (series often up to 46.1 µM), without a hit: at the highest dose activity, negative = inhibition, most hits filed as inhibitors; hit rate 1.2% among 410,000; AID 588855; note: potency is the fitted concentration of half-maximal effect; % is set by controls: 0 for no effect and ±100 for the full control effect; nearly all actives have a fitted effect of over 65% in size
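First, reporter cells (HEPG2 CAGA-GFP) rested 2 h at 37 degrees C. Next, compounds were pinned in and TGF-beta added to 500 pg/mL final. After 18 h, GFP was imaged per cell and summed per well.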
* marks the source's active call; other numbers are inactive results; i = inactive; ? = inconclusive; · = not tested or not shown; ! = not confirmed by another sample; [ ] = remark or other dose. Unless noted, calls come from the whole dose curve; as a rule, active = well fitted curve in the direction sought with a large enough effect; inconclusive = small, poorly fitted or top-dose-only effect, or another doubt; inactive = no such curve, though single readings can be large; an effect the other way counts as inactive or inconclusive.

SMILES	HepG2 tox	Giardia kill	uPA generation	ATXN2 expr inh	ATXN viability	TGFb inhibitor
O=C(NNC1=C(C(=O)C(F)(F)F)CCC1)c1ccc(Cl)cc1	10µM*	-10	2%	?	?	11µM*
O=C(Cc1ccc(Cl)cc1)c1c[nH]c(C(=O)NCc2cccnc2)c1	7%	-23	8%	·	2.5µM*	-28%
c1ccc(C[C@H]2CN=C(Nc3ccccc3)N2CC2CCC2)cc1	-12%	-20	-16%	-18%	i	7%
COc1cc(CN2C(=O)CC[C@@H]3CN(Cc4ccccn4)CC[C@@H]32)cc(OC)c1OC	·	·	·	·	i	·
CC(C)Cc1nc2cc(NS(=O)(=O)N(C)C)cc(C(=O)N3CCN(c4ccccc4)CC3)c2n1C	·	·	·	·	i	·
Cc1ccc2nc(C)c(C(=O)NN=C3CCCCCC3)n2c1	-9%	-6	4.5µM*	5%	i	-14%
O=C(C=Cc1c(C(=O)O)[nH]c2cc(Cl)cc(Cl)c12)Nc1ccccc1	·	·	·	7%	·	·
COc1cc(OC)nc(Nc2nc(C(N)Cc3ccc(C(F)(F)F)cc3)cs2)n1 (stereo not given)	10µM*	·	·	?	?	?
CCCCCCCCCC[n+]1ccc(/C=C/c2c[nH]c3ccccc23)cc1	16µM*	·	·	·	·	260%
COc1cc(OC)c(-c2oc3ccccc3c(=O)c2O)c(OC)c1	4%	-8	-7%	?	i	?
CCOC(=O)c1c(NC(C)=O)sc2c(OC)c(Br)ccc12	9%	8	1%	-23%	i	1%
Cc1ccc(S(=O)(=O)CCC(=O)c2ccc(F)cc2)cc1	-98%	-4	-11%	12%	i	?
CC(C)C[C@H](NC(=O)c1[nH]cnc1C(=O)N[C@@H](C)c1ccccc1)C(=O)OC(C)(C)C	-59%	3	?	?	25µM*	?
CCCCCCCCCCCCCCCCCCNC(=O)OC1CCN(C(=O)OC[C@H](COC(=O)N(Cc2cccc[n+]2CC)C(=O)c2ccccc2OC)OC)CC1	·	·	·	35µM*	35µM*	·
COc1ccc2oc(C(=O)NCCc3ccccc3)c(C)c2c1	-9%	-10	-7%	4.5µM*	i	-1%
Cc1cc(C)c(C#N)c(SCC(=O)c2ccccc2)n1	-9%	1	4%	-10%	·	10µM*
COc1cc(OC)c(OC)cc1/C=C1\CC(C)C/C(=C\c2cc(OC)c(OC)cc2OC)C1=O (stereo not given)	11µM*	11	8.9µM*	13µM*	?	?
CCCCNC(=O)Cn1c(SCc2cccc(F)c2)nc2ccncc21	-9%	-11	·	·	·	-11%
CN1CCC(NC(=O)c2cc(-c3cccc(Br)c3)nc3ccccc23)CC1	-63%	14	2%	?	?	-5%
CC(C)C[C@H](NC(=O)c1[nH]cnc1C(=O)N[C@@H](Cc1ccccc1)C(=O)OC(C)(C)C)C(=O)OC(C)(C)C	-31%	-18	?	?	·	11µM*
C[C@@H](CO)[C@H](/C=C/c1ccccc1)CCO[Si](c1ccccc1)(c1ccccc1)C(C)(C)C	-1%	-16	·	·	·	0%
COc1ccc(-c2cc(=O)c3c(O)c(OC)c(O)cc3o2)cc1	-18%	?	10µM*	-32%	?	-9%
CS(=O)(=O)N1CCN(c2ccc(Cl)cc2[N+](=O)[O-])CC1	15%	-21	-1%	-8%	i	-2%
COc1ccccc1NC(C)C(=O)c1c[nH]c2ccccc12 (stereo not given)	-22%	·	·	·	·	-21%
Cc1c(C(=O)NCCN2CCC(c3ccccc3)CC2)cnn1-c1nccc(-c2cccs2)n1	·	·	·	·	28µM*	·
SMILES	HepG2 tox	Giardia kill	uPA generation	ATXN2 expr inh	ATXN viability	TGFb inhibitor
Cc1c(C(=O)N2CCOc3ccccc3C2)sc2ncnc(NCCCN3CCOCC3)c12	·	·	·	·	i	·
Cc1cc(Cl)c(OCCCNCc2ccccc2)c(Br)c1	10µM*	3	-1%	?	?	?
C=CCNC(=O)c1ccc2c3n(nc2c1)-c1ccccc1CO3	-52%	?	1.4µM*	-7%	i	?
Cc1cc(C)c2c(=N)c3ccccc3n(CCCCCCCCn3c4ccccc4c(=N)c4c(C)cc(C)nc43)c2n1	-94%	-6	0%	28µM*	?	?
Cc1oc(-c2ccc(Cl)cc2)nc1CN1CCCC(C(=O)NCCc2ccccc2)C1 (stereo not given)	-21%	·	·	-2%	?	7.1µM*
CC(C)(C)c1ccc(C(=O)C[n+]2cccc(Br)c2)cc1	-21%	·	·	·	·	-13%
NC(=O)COC(=O)c1ccc(Cl)c(S(=O)(=O)N(Cc2ccccc2)c2ccc(Cl)cc2)c1	1%	-4	-4%	8%[11.3 µM]	i	16µM*
COc1ccc(-n2c(-c3ccc(Br)cc3)c[n+]3c2CCc2ccccc2-3)cc1	-36%	1	5µM*	?	i	?
CCCCCCCNC(=O)C1(CC2CC(c3ccc(Cl)cc3)=NO2)CCNCC1 (stereo not given)	18µM*	-11	-6%	28µM*	·	?
N#Cc1ccc(Nc2nc(-c3ccc(O)cc3O)cs2)cc1C(F)(F)F	-110%	9	1%	25µM*	22µM*	?
COc1cc2nc(Cl)nc(N)c2cc1OC	·	·	·	9%	i	·
Cc1ccc(NS(=O)(=O)c2ccc(C3CCCCC3)cc2)cc1	10µM*	-7	4%	-30%	?	13µM*
C(=Nc1cnc2ccccc2c1)c1ccncc1	5%	·	·	·	·	13%
O=c1[nH]c(-c2ccc(C(F)(F)F)cc2)nc2c1CSCC2	·	·	·	13%	·	·
O=C(NC(c1ccc(F)cc1)c1ccc2ccccc2n1)C1CCN(CCOc2ccc(F)cc2)CC1 (stereo not given)	16µM*	·	·	28µM*	16µM*	11µM*
